Compounds without any hit were thinned out: in the full panel of roughly 83,000, 20% have a hit.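 Cell lines were cultured in 96-well plates, exposed to a single compound concentration, and assessed for percent growth 48 hours later.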 Unmarked numbers belong to inactive results. Activity calls are given as the source filed them. How the source made its calls: active means growth percent below 10; inactive means the rest.
Tests used:
Assay in all cases: NCI-60 one-dose screen, 48 h (100 = growth as untreated, 0 = no growth, -100 = all killed)
Settings in all cases: 10 µM unless noted
[1] = test system: NCI-H23 lung
[2] = test system: NCI-H226 lung
[3] = test system: NCI-H322M lung
[4] = test system: HOP-62 NSCLC
[5] = test system: NCI-H460 lung
[6] = test system: HOP-92 NSCLC
[7] = test system: NCI-H522 lung
[8] = test system: A549/ATCC NSCLC
[9] = test system: 786-0 renal
[10] = test system: COLO 205 colon
[11] = test system: DU-145 prostate
[12] = test system: K-562 leukemia
[13] = test system: MALME-3M melanoma
[14] = test system: MDA-MB-231 breast
[15] = test system: RXF 393 renal
[16] = test system: SF-268 CNS
[17] = test system: SF-295 CNS
[18] = test system: SF-539 CNS
[19] = test system: UACC-257 melanoma
[20] = test system: M14 melanoma

SMILES	growth [1]	growth [2]	growth [3]	growth [4]	growth [5]	growth [6]	growth [7]	growth [8]	growth [9]	growth [10]	growth [11]	growth [12]	growth [13]	growth [14]	growth [15]	growth [16]	growth [17]	growth [18]	growth [19]	growth [20]
COC(=O)c1ccc2c(c1)NC(=O)[C@@H]1CCCN21	88.6%	98.5%	99.3%	85.7%	106%	87.5%	70%	98.2%	97.8%	108%	106%	96.7%	105%	97.3%	106%	94.7%	100%	93.8%	98.3%	102%
O=C(Nc1ccc2ncnc(Nc3cccc(C(F)(F)F)c3)c2c1)c1cccs1	30.2%	67.6%	40.7%	58.4%	22.5%	67.6%	33.8%	32.4%	57%	24.1%	39.6%	26.3%	106%	54.3%	66.2%	51.4%	44%	87.7%	103%	49.5%
COc1ccc2[nH]c3nc4cnccc4cc3c2c1	95.2%	111%	105%	96.3%	103%	139%	87.3%	99.6%	104%	111%	101%	111%	108%	109%	123%	106%	114%	102%	122%	102%
C=C(C)[C@@H]1CC[C@]2(C(=O)O)CC[C@]3(C)[C@H](CC[C@@H]4[C@@]5(C)C[C@@H](CC#Cc6ccc(Cl)cc6)C(=O)C(C)(C)[C@@H]5CC[C@]43C)[C@@H]12	28.5%	40.2%	55.6%	54.7%	34.8%	67.9%	12.6%	31.3%	60.5%	53.8%	39.4%	28.8%	21.2%	6.05% (active)	62.4%	74.1%	41.3%	57%	75.6%	1.24% (active)
c1ccc2nc(N3CCOCC3)c(N3CCCCC3)nc2c1	95.6%	95.8%	95.9%	94.1%	105%	84.5%	85.3%	96.9%	102%	110%	111%	90.5%	92.1%	97%	98%	95.2%	97.2%	99%	103%	105%
COc1cc(/C=C/C(=O)/C=C/c2cc3ccc(Cl)cc3[nH]c2=O)ccc1O	61.2%	80.1%	92.2%	114%	53.3%	77.4%	66.4%	79.8%	30.8%	105%	45.9%	23.2%	101%	45.9%	70.9%	72.2%	79.7%	105%	90.8%	54.1%
CCc1c(C(=O)N[C@@H](C(=O)OCc2ccccc2)C(C)O)[nH]c2ccc(Cl)cc12 (stereo not given in full)	80.1%	21.7%	75%	65.8%	13.8%	74.5%	77.1%	69.6%	11.1%	48.7%	86.5%	104%	69.7%	61.3%	83.8%	84.3%	52.1%	71.4%	109%	88.3%
CN(C)c1ccc(-c2ccc3[nH]c(=O)nc(-c4ccc(F)cc4)c3c2)cn1	56.2%	68.3%	68.2%	48.2%	21.6%	56.1%	14.9%	39.6%	30.4%	39.6%	51.6%	11.9%	64.4%	47.7%	41.5%	45.5%	21.5%	24.2%	54.4%	22.7%
COc1ccc2c(c1)OC13Oc4cc(OC)ccc4C=C1CCCCC3=C2	91.6%	88.4%	105%	99.3%	94.4%	80.7%	66.2%	73.8%	87.2%	101%	104%	88.7%	97.9%	93.8%	87.5%	90.7%	96.8%	98.4%	78.6%	90.4%
COc1cc2c(cc1OC)C(Sc1ccc(Cl)cc1)c1c(nc(N)c(C#N)c1N)O2 (stereo not given)	-20.2% (active)	16.2%	42.1%	63%	-55% (active)	20.1%	-67.6% (active)	44.1%	-17.1% (active)	-65.6% (active)	5.73% (active)	0.964% (active)	-28.6% (active)	-20.1% (active)	-65.4% (active)	35.7%	43.8%	-21.9% (active)	22.5%	-21.2% (active)
COc1cc(/C=C/C(=O)/C=C/c2cc3ccc(Cl)cc3n(Cc3ccccc3)c2=O)ccc1O	-20.6% (active)	-6.08% (active)	23.9%	-6.74% (active)	-29.1% (active)	-5% (active)	-37.6% (active)	-3.99% (active)	-55.7% (active)	7.89% (active)	-35.1% (active)	3.2% (active)	4.83% (active)	-16.7% (active)	-79.9% (active)	13.7%	5.91% (active)	9.94% (active)	-13.9% (active)	-11.3% (active)
NC(N)=NC(N)=Nc1cc2ccccc2c2ccccc12	44.8%	54.3%	53.3%	38.3%	21.9%	-3.37% (active)	7.5% (active)	41.1%	14.4%	-59% (active)	56.3%	5.89% (active)	-8.45% (active)	15.6%	36.3%	48%	53.3%	59.9%	74.4%	-33.4% (active)
C=C(C)[C@@H]1CC[C@]2(C(=O)OCCOCCOCC[P+](c3ccccc3)(c3ccccc3)c3ccccc3)CC[C@]3(C)[C@H](CC[C@@H]4[C@@]5(C)CC[C@H](OC(=O)C(Cl)Cl)C(C)(C)[C@@H]5CC[C@]43C)[C@@H]12	0.446% (active)	-2.33% (active)	21%	11%	-13.3% (active)	-67.5% (active)	-24.4% (active)	6.87% (active)	-85.1% (active)	-83.7% (active)	15.5%	-20.9% (active)	-82.9% (active)	-46.7% (active)	-81.7% (active)	4.59% (active)	-82.1% (active)	-20.2% (active)	-27.9% (active)	-80.9% (active)
COc1cc(/C=C/C(=O)c2ccc(NC(=O)CSc3nnc(-c4cc(OC)c(OC)c(OC)c4)n3-c3ccccc3)cc2)cc(OC)c1OC	-3.58% (active)	-64% (active)	64.5%	-9.19% (active)	13%	53.9%	-4.14% (active)	20.2%	-52% (active)	10.2%	26.5%	6.66% (active)	67.7%	42.7%	-55.4% (active)	34.3%	17.7%	18.6%	45.8%	-9.25% (active)
COc1cc(NCC(=O)Nc2cc(Nc3cccc(C(F)(F)F)c3)ncn2)c(Cl)c(OC)c1Cl	91.9%	94.9%	101%	87.6%	103%	92.7%	67.8%	81.2%	97.2%	104%	97.4%	85.6%	115%	78.2%	114%	98.9%	75%	101%	88.2%	93.1%

Reference: PubChem BioAssay (NCI)
